# In PubChem BioAssay AID434970 (Sanford-Burnham Center for Chemical Genomics, 2010):
# About 310 (2.8%) of roughly 11,000 compounds were called active. This is one part of a sample in which actives are shown more often than they occur. No stated cut-off is given here; in the data, active means activity change below about -85%; inactive means the rest.
# System: intestinal alkaline phosphatase [Mus musculus]
# Assay: mouse intestinal phosphatase enzyme activation – biochemical, luminescence, single concentration, confirmation (AID 434970)
# Conditions: purified mouse IAP, CDP-Star luminescence, 30 min, at 10 µM; activation factor: measured here: IAP activation factor, stronger effect = higher value; activity change, negative = activation: stronger effect = lower value
SMILES,activation factor,"activity change, negative = activation"
Cc1ccccc1NC(=O)/C(=C\c1cccs1)NC(=O)c1ccccc1,1.02,-1.5% (inactive)
CN(C)C(=O)CCc1ccc2c3c([nH]c2c1)[C@]1(C)[C@@H](C(=O)N2CCOCC2)C[C@H](CC(=O)NCCc2ccccn2)C(=O)N1CC3,1.02,-2.25% (inactive)
COc1ccc(C2/C=C\CN(C(=O)c3ccccc3)CC(=O)N2Cc2cccc(F)c2)cc1 (stereo unspecified),1.01,-1.35% (inactive)
COc1ccccc1CN1CCC(n2nccc2NC(=O)CCCc2ccccc2)CC1,2.08,-108% (active)
O=C(O)Cn1c(SCc2cccc3ccccc23)nc2ccccc21,1.09,-9.2% (inactive)
Cc1n[nH]c(C)c1S(=O)(=O)N1CCCC(C(=O)N2CCc3ccccc32)C1 (stereo unspecified),0.946,5.45% (inactive)
CC(C)CC(c1nnnn1Cc1cccs1)N1CCN(c2nc3ccccc3s2)CC1 (stereo unspecified),0.985,1.5% (inactive)
Cc1oc(-c2ccc(Cl)cc2)nc1CN1CCC(C(=O)NCc2cccs2)CC1,1.19,-19.5% (inactive)
O=C(Nc1nc(-c2ccccc2)cs1)NC1CCCCC1,1.61,-61.4% (inactive)
O=C(Nc1ccc2c(c1)nc1n2CCOC1)c1ccco1,1.29,-29.5% (inactive)
Cc1onc(-c2ccccc2Cl)c1C(=O)OCC(=O)N1CCCc2ccccc21,1.02,-2.05% (inactive)
COc1ccccc1C(=O)N1CCN=C1c1ccccc1,0.974,2.55% (inactive)
Cc1ccc(NC(=O)CSCC(=O)O)c(C)c1,1.07,-7.15% (inactive)
COc1ccc2[nH]c3c(c2c1)CCN1C(=O)C(CC(=O)NCCN2CCOCC2)C[C@H](C(=O)N2CCOCC2)[C@@]31CCC1CCCC1 (stereo partly specified),1.04,-4.1% (inactive)
Cc1cc(C)nc(N2CCC(C(=O)NCc3cccc(C(F)(F)F)c3)CC2)n1,0.95,5.1% (inactive)
Cc1[nH]c2ccccc2c1C(=O)COC(=O)C1CC(=O)N(Cc2ccco2)C1 (stereo unspecified),1.14,-13.6% (inactive)
COc1ccc(CN(CC(O)COCc2ccccc2)S(=O)(=O)c2ccccc2Br)cc1OC (stereo unspecified),1.04,-3.55% (inactive)
CNC(=O)/C(C#N)=C/c1ccc(-c2ccc(OC)cc2[N+](=O)[O-])o1,0.891,10.9% (inactive)
COc1ccc(CN2CCC(n3nccc3NC(=O)CCCc3ccccc3)CC2)cc1C,2.4,-140% (active)
COc1cccc(NC(=O)N2CCCC2C(=O)NC(C)C)c1 (stereo unspecified),0.971,2.9% (inactive)
CCn1nnnc1SCC(=O)c1cccc(OC)c1,0.96,4.05% (inactive)
CC(NC(=S)Nc1ccc(S(=O)(=O)N2CCOCC2)cc1)C1CC2CCC1C2 (stereo unspecified),2.45,-145% (active)

SMILES,activation factor,"activity change, negative = activation"
CC(=O)c1cccc(NC(=O)NC(C)C2CCCO2)c1 (stereo unspecified),1.12,-12.2% (inactive)
Cc1ccc(N/C(N)=N/c2nc(C)cc(N3CCCCC3)n2)c(C)c1,4.22,-322% (active)
COc1cccc(N=c2oc3ccc(OC)cc3cc2-c2nc3ccccc3[nH]2)c1,1.03,-2.7% (inactive)
Cc1ccc(S(=O)(=O)N(C)C[C@H]2Oc3c(NC(=O)Nc4cccc5ccccc45)cccc3C(=O)N([C@@H](C)CO)C[C@@H]2C)cc1,3.14,-214% (active)
COc1ccc(CNC(=O)Cn2cnc3c(NCc4ccccc4)ncnc32)cc1,1.01,-0.55% (inactive)
COc1ccc(CCNC(=O)c2ccc(Cl)cc2Cl)cc1,1.19,-18.9% (inactive)
Cc1ccc(C(=O)O)cc1S(=O)(=O)N1CCSCC1,0.916,8.35% (inactive)
O=C(Nc1ccc(-n2ccc(C(F)(F)F)n2)cc1)Nc1cccc(Cl)c1,1.92,-91.7% (active)
CCc1ccccc1NC(=S)NC1CC2CCCC(C1)N2Cc1cccs1 (stereo unspecified),1.01,-0.9% (inactive)
OCCCn1c(-c2ccccc2)n[nH]c1=S,1.02,-1.9% (inactive)
CCNS(=O)(=O)c1ccc(NC(=O)Nc2cccc(C(F)(F)F)c2)cc1,1.77,-76.7% (inactive)
COC(=O)c1ccc(NC(=O)Nc2cccc(F)c2)cc1,1.97,-97.4% (active)
O=C(Nc1cccc(C(F)(F)F)c1)NC1CCN(S(=O)(=O)c2ccc(F)cc2)CC1,1.81,-81.5% (inactive)
C#CCOCCOCCOCCNc1nc(N2CCN(C(=O)CCCCCCCCCCNC(=O)[C@H]([C@@H](C)CC)n3cc(CCCCN=C(N)N)nn3)CC2)nc(N2CCN(C(=O)CCCCCCCCCCNC(=O)[C@H](CO)n3cc(CCCSC)nn3)CC2)n1,15.4,-1440% (active)
CCCc1cc(=O)oc2cc3occ(C)c3cc12,0.917,8.35% (inactive)
COc1ccc2[nH]c(=O)c(CN(C(C)=O)c3cccc(C)c3)cc2c1,0.991,0.9% (inactive)
COc1cccc(-c2cc(C(=O)Nc3cc(C)nn3-c3ccccc3)no2)c1,1.1,-10.2% (inactive)
CCOc1ccc(NC(=O)Nc2cc(OCC(F)(F)F)cc(OCC(F)(F)F)c2)cc1,2.08,-108% (active)
CC(=O)Nc1ccc(S(=O)(=O)Nc2cccc(NC(=O)C(C)(C)C)c2)cc1,1.12,-11.8% (inactive)
COc1ccc(N2CCN(c3nc(NCCO)nc(N4CCOCC4)n3)CC2)cc1,0.927,7.25% (inactive)
COc1ccc(C2CC(c3ccccc3Br)=NN2c2ccc(S(N)(=O)=O)cc2)cc1 (stereo unspecified),1.27,-26.8% (inactive)
